# aSyn rescue – rescues yeast growth from alpha-synuclein toxicity; actives 0.14% (n = 370,000); Potency, µM (series often up to 46.1 µM), without a hit: at the top dose growth rescue (activation), actives largely listed as activators; Yeast expressing alpha-synuclein, growth rescue, BacTiter-Glo, 24 h; further: % of control where 0% means no effect; nearly all actives have a fitted effect of over 65% in size
#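 Rescue of yeast growth: cells expressing toxic alpha-synuclein, induced in galactose at OD600 0.02, incubated with compound 24 h at 30 C. ATP luminescence quantified growth; inhibitors of toxicity appear as activators.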
# Rango release inh – prevents RanGTP from dissociating the Rango-importin beta complex; Potency, µM (doses to about 46.1 µM), inactives show at the top dose activity change, negative = inhibition; O95149+P62826; Biochemical FRET Rango-importin beta, RanGTP-induced dissociation; actives 0.071% (n = 340,000); calls by dose curve; further: % of control where 0% means no effect; nearly all actives have a fitted effect of over 45% in size
#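 Two FRET readings bracket the reaction: one 5 min after compound meets Rango–importin beta, another 45 min after RanGTP-RCC1 (0.6 uM Ran, 0.2 uM RCC1, 2 mM GTP) is added. Only the second defines inhibition.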
# Abeta rescue – restores growth of yeast expressing A-beta42 peptide; actives 0.063% (n = 410,000); Potency, µM (doses to about 46.1 µM), actives largely listed as activators; yeast expressing A-beta42, growth rescue, OD600, 48 h; response scale: 0% DMSO, 100% iron-clioquinol control; AID 1347071; further: nearly all actives have a fitted effect of over 55% in size
#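 Yeast growth medium received pinned compounds, then yeast cells expressing toxic A-beta were added; plates incubated at 30 C for 48 hr. Growth read as absorbance at 600 nm, normalized to DMSO and equimolar FeCl3 plus clioquinol controls.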
# TDP43 rescue – inhibitors of TDP-43 toxicity in yeast; TDP-43 expressing yeast growth rescue, BacTiter-Glo, 24 h; Potency, µM (top dose mostly 46.1 µM), for inactives: at the highest dose growth rescue (activation), usual class: activators; actives 1.8% (n = 410,000); AID 652104; further: % of control where 0% means no effect; nearly all actives have a fitted effect of over 50% in size
#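 Cell-based yeast growth screen: TDP-43 expression induced in galactose, inoculum OD600=0.02 after raffinose pregrowth to mid-log. Read-out BacTiter-Glo luminescence at 24 hr, 30 deg C; inhibition of toxicity seen as signal increase.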
# Rango complex inh – inhibitors of Rango-importin beta complex formation; Q14974; Rango CFP/YFP FRET sensor + importin beta, 45 min; Potency, µM (series often up to 92.2 µM), for inactives: top-dose inhibition of complex formation; actives 0.031% (n = 340,000); calls by dose curve;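 further: 0% = DMSO wells and 100% = buffer wells lacking importin beta; nearly all actives have a fitted effect of over 15% in size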
# Target sequence (Q14974 whole entry, looked up): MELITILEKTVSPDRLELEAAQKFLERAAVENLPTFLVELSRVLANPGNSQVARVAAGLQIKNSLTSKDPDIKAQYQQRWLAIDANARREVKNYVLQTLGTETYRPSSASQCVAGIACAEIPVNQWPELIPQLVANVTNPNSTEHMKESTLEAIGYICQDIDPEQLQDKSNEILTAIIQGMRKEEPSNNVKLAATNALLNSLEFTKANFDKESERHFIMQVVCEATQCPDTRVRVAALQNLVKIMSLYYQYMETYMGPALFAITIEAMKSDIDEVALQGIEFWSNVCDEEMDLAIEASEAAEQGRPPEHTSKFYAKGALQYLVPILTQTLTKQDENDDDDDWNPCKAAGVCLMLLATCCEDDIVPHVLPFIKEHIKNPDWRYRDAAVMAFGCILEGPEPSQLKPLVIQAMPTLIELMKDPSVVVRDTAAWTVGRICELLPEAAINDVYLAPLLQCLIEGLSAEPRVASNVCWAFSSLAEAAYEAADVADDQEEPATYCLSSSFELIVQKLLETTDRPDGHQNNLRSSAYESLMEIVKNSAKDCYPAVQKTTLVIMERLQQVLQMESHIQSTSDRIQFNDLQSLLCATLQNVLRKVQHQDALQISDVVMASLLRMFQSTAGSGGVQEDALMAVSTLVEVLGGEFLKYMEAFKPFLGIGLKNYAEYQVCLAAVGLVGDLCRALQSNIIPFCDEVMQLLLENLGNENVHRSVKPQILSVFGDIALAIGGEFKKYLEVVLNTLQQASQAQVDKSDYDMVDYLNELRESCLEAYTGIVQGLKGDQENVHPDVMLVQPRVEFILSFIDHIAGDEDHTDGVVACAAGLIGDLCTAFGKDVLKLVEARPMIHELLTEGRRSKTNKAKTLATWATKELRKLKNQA
#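 FRET biosensor Rango (snurportin 1 IBB between N-terminal EYFP and C-terminal Cerulean), 50 nM in PBS/1 mM DTT/0.02% Tween-20/0.1% BSA, preincubated 5 min RT with compound; 0.125 microM importin beta added, 45 min RT, CFP/YFP FRET ratio read.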
# ASM inhibitor – inhibitors of human secretory acid sphingomyelinase; P17405; Potency, µM (top dose mostly 57.5 µM), inactives show at the highest dose activity change, negative = inhibition, actives largely listed as inhibitors; actives 0.006% (n = 340,000); placental ASM, HMU-PC fluorogenic substrate, 60 min
#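 Fluorogenic HMU-PC substrate (9 uM final) is turned over by placental ASM in 60 min at 37 C after a 10 min compound preincubation. Reaction ended by alkaline stop (pH 10), with fluorescence read at 386/447 nm.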
# Starred values were filed as active, the others as inactive; i = inactive; ? = inconclusive; nt = no result shown; [ ] = another dose, or the depositor's remark. Most compounds without a hit are left out; they make up all but 2% or so of the library. Unless noted, the call rests on the fitted dose curve; in most records, active means well fitted curve in the direction sought with a large enough effect; inconclusive means small, poorly fitted or top-dose-only effect, or another doubt; inactive means no such curve, though single readings can be large; an effect the other way counts as inactive or inconclusive. Potency means the concentration at half of the fitted maximal effect.
SMILES,aSyn rescue,Rango release inh,Abeta rescue,TDP43 rescue,Rango complex inh,ASM inhibitor
CCOC(=O)C1=CCN(S(=O)(=O)c2ccc(F)cc2)C1c1ccc(Br)cc1 (stereo not given),24%,nt,i,35µM*,nt,nt
CCCCCCCC/C=C\CCCCCCCC(=O)NCc1ccc(O)c(OC)c1,2%,nt,nt,nt,nt,nt
Cc1c(Cl)cccc1NC(=O)CN1C(=O)COc2ccc(S(=O)(=O)Nc3ccccc3)cc21,nt,nt,i,?,nt,nt
CCN1C(=O)[C@H]2[C@@H](c3ccc(-c4ccccc4)cc3)N3CCC[C@@]3(C(=O)OC)[C@H]2C1=O,1%,-9%,?,35µM*,-5%,-17%
Cc1cccc(Nc2nc(N)c([N+](=O)[O-])c(NCc3ccccc3)n2)c1,15%,0%,i,?,1%,?
CN(C)c1nc(C(=O)Nc2ccccc2)nc(N(C)C)n1,0%,6%,i,7%,0%,-6%
Clc1cccc(-n2ncc3c(NCCCn4ccnc4)ncnc32)c1,nt,nt,i,10%,nt,nt
O=C(c1cc(C2CC2)nn1-c1ccccc1)N1CCN(c2ccccc2O)CC1,6%,0%,i,18µM*,0%,1%
CCn1nc(C)c2c(-c3ccccc3)cc(=O)n(C(C)C(=O)Nc3cc(C)ccc3C)c21 (stereo not given),nt,nt,i,4%,nt,nt
N/C(=N\OC(=O)c1ccc(Cl)cc1)c1ccc(Cl)cc1,-23%,0%,i,7.9µM*,-1%,0%
Cc1ccc(OCCSc2nc3ccc(NC(=O)c4ccc5c(c4)OCO5)cc3s2)cc1,nt,nt,i,-2%,nt,nt
CN(Cc1ccccc1)S(=O)(=O)c1ccc(NC(=O)c2cc(=O)c3ccccc3o2)cc1,nt,nt,i,10%,nt,nt
O=C(c1ccc(Cl)cc1)c1ccc(CN2C(=O)c3ccccc3C2=O)o1,10%,8%,i,14µM*,0%,-12%
O=C(Cn1ncc2c1-c1ccccc1OC2)Nc1nc2ccccc2s1,-8%,19%,i,14µM*,-5%,-10%
CC1(C)Cc2cccc(OCC(=O)Nc3ccccc3F)c2O1,?,-11%,i,?,1%,-1%
COc1cc(C#N)ccc1OCC(=O)Nc1ccc(C)c(S(=O)(=O)N2CCOCC2)c1,1%,17%,i,9%,1%,-2%
Cn1cnc2c(=O)oc3ccc(S(=O)(=O)N4CCN(c5cccc(C(F)(F)F)c5)CC4)cc3c21,nt,nt,i,0%,nt,nt
COc1cc(OC)c(NC(=O)Cc2cccs2)cc1Cl,-2%,-6%,i,?,-1%,-5%
COc1ccc(OCCn2cnc(Cl)c2Cl)cc1,3%,0%,i,16%,2%,1%
CCOC(=O)c1cc(S(=O)(=O)N2CCN(c3ccc(C)cc3C)CC2)[nH]n1,nt,nt,i,14µM*,nt,nt
Nc1nc(SCc2ccc(F)cc2)ns1,-13%,-1%,?,13µM*,-3%,5%
Cc1ccc(N2CCN(C(=O)c3c(C)oc4nc(C)nc(N5CCCC5)c34)CC2)c(C)c1,nt,nt,i,25µM*,nt,nt
COc1ccc(Oc2nc(-c3ccncc3)nc3ccccc23)cc1,6%,0%,i,0%,1%,-1%
O=C(/C=C/c1ccc(Cl)cc1)N1CCN(c2c(Cl)cccc2[N+](=O)[O-])CC1,20%,-7%,i,11µM*,1%,-13%
CCc1ccccc1NC(=O)c1cnc2sc(N3CCOCC3)nn2c1=O,nt,nt,i,-13%,nt,nt
SMILES,aSyn rescue,Rango release inh,Abeta rescue,TDP43 rescue,Rango complex inh,ASM inhibitor
O=C1OC(/C(=C\Nc2ccccc2)[N+](=O)[O-])c2ccccc21 (stereo not given),16µM*,-15%,i,1%,1%,0%
FC(F)(F)c1cc(-c2ccccc2)nc(NCC2CCCO2)n1 (stereo not given),-16%,1%,i,13µM*,-2%,4%
CC(c1ccccc1)n1c(CO)nc2ccccc21 (stereo not given),-2%,-22%,i,-18%,3%,-2%
CCCSCCCNC(=O)C1CCCN(c2nn3cc(-c4ccc(OC)cc4)nc3s2)C1 (stereo not given),nt,nt,i,?,nt,nt
CC1(C)N=C(SCC(=O)Nc2ccccc2)C(c2ccc(Cl)cc2)=N1,0%,26%,i,18µM*,2%,-4%
CCCC(=O)c1ccc(N2CCN(C(=O)c3ccccc3)CC2)c(F)c1,-6%,-4%,i,?,1%,-7%
COc1cccc(C(=O)OCC(=O)Nc2ccccc2N2CCOCC2)c1,0%,-2%,i,?,-4%,1%
CCC1OC2(C)OC(=N)C1(C#N)C(C#N)(C#N)C2c1ccccc1 (stereo not given),-3%,8.2µM*,i,-8%,?,i
CN1C(=S)N(c2cccnc2)C(=O)/C1=C\c1ccc(C(C)(C)C)cc1,?,-18%,i,16µM*,-1%,-21%
Nc1ncnc2c1nc(Sc1ccc(Cl)cc1)n2[C@H]1OC2COP(=O)(O)O[C@@H]2C1O (stereo not given in full),1%,nt,nt,nt,nt,nt
Cc1ccc(NC(=O)c2ncoc2-c2ccco2)cc1Cl,nt,nt,i,6%,nt,nt
CCOC(=O)c1c(C)[nH]c(C(=O)/C(C#N)=C/c2ccc(OCC)cc2)c1C,-8%,-13%,i,16µM*,0%,-23%
N/C(=N\OC(=O)/C=C/c1ccc(Br)cc1)c1ccccn1,1%,0%,i,18µM*,-2%,1%
COc1cccc(CNC(=O)CSc2ncc(S(=O)(=O)c3ccc(Br)cc3)c(=O)[nH]2)c1,nt,nt,i,0%,nt,nt
COc1ccc(OC)c(C(=O)COC(=O)c2ccc([N+](=O)[O-])o2)c1,-37%,-10%,i,22µM*,0%,5%
CCOc1ccc(NC(=O)CN(c2cccc(C(F)(F)F)c2)S(C)(=O)=O)cc1,4%,-5%,i,13µM*,1%,-4%
CCOc1ccc(Cl)cc1-c1cc(C(=O)NCC2CCCCC2)[nH]n1,-1%,nt,i,14µM*,nt,nt
COc1ccc(OC)c(C2=Nn3c(nnc3-c3ccco3)SC2)c1,4%,17%,i,7%,6%,-13%
CCCCCn1c(N2CCC(Cc3ccccc3)CC2)nc2c1c(=O)[nH]c(=O)n2C,-46%,-2%,i,-67%,-1%,-16%
Cc1cc2oc(C(=O)N(Cc3ccccc3)C3CCS(=O)(=O)C3)cc(=O)c2cc1C (stereo not given),nt,nt,i,16%,nt,nt
CC(C)(C)c1csc(NC(=O)C2COc3ccccc3O2)n1 (stereo not given),-21%,0%,i,-2%,-1%,-1%

# High-throughput results as filed in PubChem BioAssay.
